Among the data in a collection of fitness landscapes (doi:10.1126/science.1257360) are enrichment ratio values, retold here.

The chains are these.
B1: PhoQ; a variant is named by its letters at X, in order, P23837 (parent)
chain: MKKLLRLFFPLSLRVRFLLATAAVVLVLSLAYGMVALIGYSVSFDKTTFRLLRGESNLFYTLAKWENNKLHVELPENIDKQSPTMTLIYDENGQLLWAQRDVPWLMKMIQPDWLKSNGFHEIEADVNDTSLLLSGDHSIQQQLQEVREDDDDAEMTHSVAVNVYPATSRMPKLTIVVVDTIPVELKSSYMVWSWFIYVLSANLLLVIPLLWVAAWWSLRPIEALAKEVRELEEHNRELLNPATTRELTSLVRNLNRLLKSERERYDKYRTTLTDLTHSLKTPLXXLQXXLRSLRSEKMSVSDAEPVMLEQISRISQQIGYYLHRASMRGGTLLSRELHPVAPLLDNLTSALNKVYQRKGVNISLDISPEISFVGEQNDFVEVMGNVLDNACKYCLEFVEISARQTDEHLYIVVEDDGPGIPLSKREVIFDRGQRVDTLRPGQGVGLAVAREITEQYEGKIVAGESMLGGARMEVIFGRQHSAPKDE

In all, about 140,000 sequences were measured (“enrichment ratio after two sorts for PhoP signalling”: median about 0, highest 2% from about 11 on). The sample as a whole holds a higher share of the highest values than the screen did. A value given as a limit tells only on which side of the number the result lay.

Variants of B1 are the subject of this test. Description: enrichment ratio after two sorts for PhoP signalling (ratio (wild type AVST 3.29)); higher = more functional. The conditions noted are these: with PhoP (E. coli).
Turning to NVCW, the enrichment ratio was not above 0.25.

Turning to GVCG, the enrichment ratio amounted to 12.7.

For the variant GTCG, the enrichment ratio came to 7.53.

Take PWCG: the enrichment ratio was not above 0.25.

For the variant GQCS, the enrichment ratio was 4.33.

In the case of GVCW, the enrichment ratio came out at 11.5.

With GQCI, the enrichment ratio is 2.43.

PNCG: the enrichment ratio is not above 0.25.

As to GQCE, the enrichment ratio turned out to be 21.9.

In the case of GQCG, the enrichment ratio worked out at 16.6.

As for GNCW, the enrichment ratio is not above 0.25.

As for GQWG, the enrichment ratio was not above 0.25.

As to TNLK, the enrichment ratio was not above 0.25.

With EITI, the enrichment ratio is not above 0.25.

Regarding RPCA, the enrichment ratio is not above 0.25.

WVGL: the enrichment ratio is not above 0.25.

Regarding NTRE, the enrichment ratio is not above 0.25.

Turning to RRCS, the enrichment ratio is not above 0.25.

Regarding NLFK, the enrichment ratio was not above 0.25.

Take SDVW: the enrichment ratio is not above 0.25.

Regarding PHGP, the enrichment ratio was not above 0.25.

Turning to TMNK, the enrichment ratio was not above 0.25.

Consider FFGC, for which the enrichment ratio is not above 0.25.

Turning to QGGC, the enrichment ratio was determined as 19.5.

With DMNC, the enrichment ratio was not above 0.25.

Regarding KCGC, the enrichment ratio is not above 0.25.

Regarding TMTC, the enrichment ratio worked out at 13.5.

For the variant TMPC, the enrichment ratio was not above 0.25.

TMGC: the enrichment ratio was 11.3.

Regarding TMNC, the enrichment ratio stood at 15.3.

Turning to QPGC, the enrichment ratio was not above 0.25.

In the case of NHGC, the enrichment ratio is not above 0.25.

As to KMNC, the enrichment ratio is not above 0.25.

For the variant EFVE, the enrichment ratio is not above 0.25.

On to GASP, for which the enrichment ratio is not above 0.25.

Regarding HAHN, the enrichment ratio is not above 0.25.

As to TCGC, the enrichment ratio came to 23.2.

For the variant NMLC, the enrichment ratio is not above 0.25.

With GMGC, the enrichment ratio is not above 0.25.

Regarding VEGC, the enrichment ratio was not above 0.25.

On to TMGQ, for which the enrichment ratio was 5.04.

As to MEGC, the enrichment ratio was not above 0.25.

In the case of TMGA, the enrichment ratio turned out to be 17.5.

For the variant MIGC, the enrichment ratio is 41.4.

TMLC: the enrichment ratio was determined as 13.8.

In the case of TMPP, the enrichment ratio is not above 0.25.

MITC: the enrichment ratio is not above 0.25.

As to DMLC, the enrichment ratio was not above 0.25.

With ATVL, the enrichment ratio came to 4.07.

On to EFKF, for which the enrichment ratio was not above 0.25.

Turning to SCEM, the enrichment ratio was not above 0.25.

On to TMCR, for which the enrichment ratio stood at 20.7.

As to CFGC, the enrichment ratio was not above 0.25.

As for AQGC, the enrichment ratio is 12.4.

For the variant TMKR, the enrichment ratio was not above 0.25.

Consider THGC, for which the enrichment ratio amounted to 5.27.

For TMTS, the enrichment ratio came out at 11.7.

TMWA: the enrichment ratio is not above 0.25.

Consider AIGC, for which the enrichment ratio stood at 5.62.

For the variant NQGC, the enrichment ratio is not above 0.25.

TMPI: the enrichment ratio was not above 0.25.

With TGGC, the enrichment ratio was determined as 11.2.

Take TMQR: the enrichment ratio is 8.83.

Take RMSH: the enrichment ratio was not above 0.25.

QWWT: the enrichment ratio is not above 0.25.

With TGKL, the enrichment ratio was not above 0.25.

Regarding NNCI, the enrichment ratio is not above 0.25.

Consider HTDV, for which the enrichment ratio was not above 0.25.

For the variant IQST, the enrichment ratio was not above 0.25.

As for SVER, the enrichment ratio was not above 0.25.

On to HCRQ, for which the enrichment ratio was not above 0.25.

On to NKWN, for which the enrichment ratio was not above 0.25.

Regarding VGGC, the enrichment ratio is not above 0.25.

As to TDGC, the enrichment ratio is 17.1.

KAGC: the enrichment ratio is not above 0.25.

SSGC: the enrichment ratio amounted to 13.8.

Consider LTGC, for which the enrichment ratio was not above 0.25.

For the variant SRGC, the enrichment ratio was not above 0.25.

Consider TAGC, for which the enrichment ratio is 13.9.

On to KSGC, for which the enrichment ratio was not above 0.25.

FDGC: the enrichment ratio is not above 0.25.

Consider MLHI, for which the enrichment ratio is 1.88.

WSGR: the enrichment ratio is not above 0.25.

Take TCPW: the enrichment ratio was not above 0.25.

In the case of LTCV, the enrichment ratio is not above 0.25.

For the variant RIDL, the enrichment ratio is not above 0.25.

In the case of TYQH, the enrichment ratio was not above 0.25.

For CKSI, the enrichment ratio was not above 0.25.

On to WTRS, for which the enrichment ratio is not above 0.25.

Regarding TFHR, the enrichment ratio is not above 0.25.

As for YNLV, the enrichment ratio amounted to 1.85.

For the variant DWIL, the enrichment ratio was not above 0.25.

In the case of DWSY, the enrichment ratio was not above 0.25.

Turning to TQSY, the enrichment ratio turned out to be 12.3.

In the case of LAAY, the enrichment ratio is not above 0.25.

Take NVSY: the enrichment ratio is not above 0.25.

FQII: the enrichment ratio was not above 0.25.

As to NHQY, the enrichment ratio was not above 0.25.

Take TQII: the enrichment ratio came to 15.7.

Regarding THQY, the enrichment ratio was found to be 15.

For the variant SHQY, the enrichment ratio was not above 0.25.

For the variant TQAY, the enrichment ratio is 17.

Regarding FQAY, the enrichment ratio is not above 0.25.

TQID: the enrichment ratio was not above 0.25.

Take EFDW: the enrichment ratio is not above 0.25.

For the variant DSGT, the enrichment ratio was not above 0.25.

In the case of HYAH, the enrichment ratio is not above 0.25.

With YAPS, the enrichment ratio came out at 0.949.

For YQLH, the enrichment ratio was 0.516.

With HVYR, the enrichment ratio was not above 0.25.

Turning to KSQY, the enrichment ratio was not above 0.25.

Turning to TSQY, the enrichment ratio was 13.5.

As for TVQY, the enrichment ratio was 19.2.

Take TQQY: the enrichment ratio was 15.1.

Turning to TQEY, the enrichment ratio is not above 0.25.

Take LAQY: the enrichment ratio is not above 0.25.

Consider SPQY, for which the enrichment ratio was not above 0.25.

As for MMQY, the enrichment ratio is not above 0.25.

Turning to NVQY, the enrichment ratio was not above 0.25.

Consider VSHP, for which the enrichment ratio is not above 0.25.

Take ARTY: the enrichment ratio is not above 0.25.

As for IGHH, the enrichment ratio worked out at 2.36.

As for LVAL, the enrichment ratio was not above 0.25.

Take YMKE: the enrichment ratio was not above 0.25.

Turning to RLRC, the enrichment ratio was not above 0.25.

Consider VFML, for which the enrichment ratio was not above 0.25.

In the case of VYML, the enrichment ratio is not above 0.25.

As for RSML, the enrichment ratio was not above 0.25.

As to VSML, the enrichment ratio was found to be 15.7.

As to FSML, the enrichment ratio was determined as 12.7.

Turning to QSML, the enrichment ratio is 3.2.

Take FQML: the enrichment ratio turned out to be 0.396.

Consider YSML, for which the enrichment ratio amounted to 14.4.

Regarding VTEL, the enrichment ratio is not above 0.25.

On to VTML, for which the enrichment ratio is 15.3.

In the case of LPWT, the enrichment ratio was not above 0.25.

Take DNAA: the enrichment ratio is not above 0.25.

In the case of DPIA, the enrichment ratio was not above 0.25.

GRAC: the enrichment ratio is not above 0.25.

Turning to NSML, the enrichment ratio was 4.86.

Take KSML: the enrichment ratio is not above 0.25.

As for TSML, the enrichment ratio was found to be 17.8.

Take PARS: the enrichment ratio is not above 0.25.

Turning to QYPA, the enrichment ratio was not above 0.25.

As for YART, the enrichment ratio was not above 0.25.

Regarding QKCC, the enrichment ratio was not above 0.25.

With TVGG, the enrichment ratio turned out to be 16.2.

PVGG: the enrichment ratio was not above 0.25.

On to TVGQ, for which the enrichment ratio worked out at 15.3.

For NVGG, the enrichment ratio is not above 0.25.

Regarding HCGQ, the enrichment ratio is not above 0.25.

Take KIGQ: the enrichment ratio is not above 0.25.

In the case of ELLA, the enrichment ratio is not above 0.25.

With RCNM, the enrichment ratio was not above 0.25.

On to THRA, for which the enrichment ratio was not above 0.25.

In the case of PAWH, the enrichment ratio is not above 0.25.

Consider THDV, for which the enrichment ratio was not above 0.25.

Turning to RHTL, the enrichment ratio was not above 0.25.

As to TEQT, the enrichment ratio amounted to 23.1.

Take KRQT: the enrichment ratio is not above 0.25.

For NEQT, the enrichment ratio was not above 0.25.

Take TGCT: the enrichment ratio was 1.82.

Consider GGCT, for which the enrichment ratio was 15.6.

With AKTS, the enrichment ratio is 5.9.

Take GNCT: the enrichment ratio is 10.8.

In the case of TIQT, the enrichment ratio stood at 12.7.

In the case of RIQT, the enrichment ratio was not above 0.25.

As to TKTS, the enrichment ratio turned out to be 11.9.

With MKTS, the enrichment ratio was not above 0.25.

For AIQT, the enrichment ratio is not above 0.25.

As for QLVG, the enrichment ratio was not above 0.25.

With ADVM, the enrichment ratio was found to be 6.88.

Regarding KTVF, the enrichment ratio was not above 0.25.

Consider GTKH, for which the enrichment ratio is not above 0.25.

With IWLA, the enrichment ratio is not above 0.25.

Regarding KRCT, the enrichment ratio is not above 0.25.

For the variant TRCT, the enrichment ratio worked out at 18.2.

Turning to FDCT, the enrichment ratio was not above 0.25.

For the variant ADCT, the enrichment ratio is not above 0.25.

Turning to HRCT, the enrichment ratio is not above 0.25.

HKCT: the enrichment ratio was not above 0.25.

With TDQT, the enrichment ratio came to 34.2.

As to TKCT, the enrichment ratio is 38.2.

Take KDQT: the enrichment ratio was not above 0.25.

For TDCT, the enrichment ratio stood at 14.8.

In the case of ADQT, the enrichment ratio was not above 0.25.

With KKCT, the enrichment ratio was not above 0.25.

Turning to SNRN, the enrichment ratio was not above 0.25.

As to VNAY, the enrichment ratio is not above 0.25.

Turning to NARV, the enrichment ratio was not above 0.25.

As for WLPG, the enrichment ratio is not above 0.25.

For LHMC, the enrichment ratio is not above 0.25.

With VHGV, the enrichment ratio was not above 0.25.

As for KDPY, the enrichment ratio is not above 0.25.

As to PSCV, the enrichment ratio is not above 0.25.
